# Reference: PubChem BioAssay (NCI)
# Compounds without any hit were thinned out: in the full panel of roughly 79,000, 15% have a hit. A number with no mark means an inactive call. Calls of active or inactive are those of the source. Rule as the data show it: active = growth inhibition above about 70%; inactive = the rest.
# How the values were obtained:
# [1] = NCI Yeast Anticancer Drug Screen. Data for the mlh1 strain (AID 171);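 also: 0% = growth of vehicle-treated control cultures of the same strain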; details: S. cerevisiae mlh1 strain growth inhibition, hits give high values
# Outline: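 Growth of the mutant yeast strain after compound exposure, expressed as inhibition relative to vehicle-only controls.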
# [2] = NCI Yeast Anticancer Drug Screen. Data for the sgs1 strain (AID 173);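 also: 0% = growth of vehicle-only control cultures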; details: S. cerevisiae sgs1 mutant, hits give high values
# Outline: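 Growth of a yeast strain bearing a defined genetic alteration is measured after compound treatment. Inhibition is expressed relative to vehicle-only controls.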
# [3] = NCI Yeast Anticancer Drug Screen. Data for the mlh1 rad18 strain (AID 175); details: S. cerevisiae mlh1 rad18 strain growth inhibition, hits give high values
# Outline: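 Read-out is yeast growth inhibition, calculated against vehicle-only controls. The compound was applied to a strain engineered with DNA damage repair alterations.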
# [4] = NCI Yeast Anticancer Drug Screen. Data for the rad18 strain (AID 177); details: S. cerevisiae rad18 mutant growth inhibition, hits give high values
# Outline: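 Growth of the mutant yeast strain after compound exposure, normalised to vehicle-only cultures.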
# [5] = NCI Yeast Anticancer Drug Screen. Data for the wt1 strain (AID 149);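 also: 0% = growth of vehicle-treated wt1 cultures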; details: S. cerevisiae wt1 strain (SPY 50644) growth inhibition, hits give high values
# Outline: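 wt1 strain grown with compound or vehicle; inhibition taken from the growth difference.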
# [6] = NCI Yeast Anticancer Drug Screen. Data for the rad50EPP+ strain (AID 151);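 also: 0% = growth of vehicle-treated control cultures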; details: S. cerevisiae rad50 mutant strain, hits give high values
# Outline: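 Compounds were applied to the rad50EPP+ yeast strain, which bears a defined DNA repair alteration, and growth inhibition was determined relative to vehicle-treated cultures.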
# [7] = NCI Yeast Anticancer Drug Screen. Data for the mgt1 strain (AID 153); details: S. cerevisiae mgt1 mutant growth inhibition, hits give high values
# Outline: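 Strain: mgt1 yeast, one of a set carrying defined DNA damage repair or cell cycle control alterations. Compound-treated growth compared with vehicle.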
# [8] = NCI Yeast Anticancer Drug Screen. Data for the rad50 strain (AID 155);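 also: 0% = growth of vehicle-only cultures of the same strain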; details: S. cerevisiae rad50 strain growth inhibition, hits give high values
# Outline: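 DNA repair mutant yeast, compound exposure, growth read-out; inhibition is taken relative to vehicle.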
# [9] = NCI Yeast Anticancer Drug Screen. Data for the mec2-1 strain (AID 157); details: S. cerevisiae mec2-1 strain, hits give high values
# Outline: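 Strain: mec2-1 (DNA repair/cell cycle alteration). Compound exposure, then growth measured; inhibition expressed relative to vehicle.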
# [10] = NCI Yeast Anticancer Drug Screen. Data for the rad14 strain (AID 159);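 also: 0% = growth of vehicle-treated control cultures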; details: S. cerevisiae rad14 strain growth inhibition, hits give high values
# Outline: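 DNA repair-defective yeast, compound-exposed; % growth inhibition derived by comparison with vehicle-treated controls.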
# [11] = NCI Yeast Anticancer Drug Screen. Data for the sgs1 mgt1 strain (AID 161);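 also: 0% = growth of cultures given vehicle only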; details: S. cerevisiae sgs1 mgt1 strain, hits give high values
# Outline: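 Inhibition of yeast growth, normalised to vehicle-treated controls, is reported for a strain bearing genetic alterations in DNA damage repair.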
# [12] = NCI Yeast Anticancer Drug Screen. Data for the CLN2oe strain (AID 163);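 also: 0% = growth of vehicle-only control cultures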; details: S. cerevisiae CLN2oe strain, hits give high values
# Outline: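 Growth of a genetically modified yeast strain is measured after compound exposure and compared with cultures given vehicle alone.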
# [13] = NCI Yeast Anticancer Drug Screen. Data for the cln2 rad14 strain (AID 165);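 also: 0% = growth equal to vehicle treated cultures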; details: S. cerevisiae cln2 rad14 strain, hits give high values
# Outline: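 Compounds are applied to the cln2 rad14 yeast strain, and growth is then compared with that of vehicle-treated cultures to give inhibition.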
# [14] = NCI Yeast Anticancer Drug Screen. Data for the bub3 strain (AID 167); details: S. cerevisiae bub3 mutant strain, hits give high values
# Outline: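 In this screen, a yeast mutant lacking normal mitotic checkpoint function is challenged with compound. Relative growth versus vehicle gives the inhibition value.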
# [15] = NCI Yeast Anticancer Drug Screen. Data for the wt2 strain (AID 169);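 also: 0% = growth of vehicle-treated yeast cultures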; details: S. cerevisiae wt2 strain growth inhibition, hits give high values
# Outline: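 This strain belongs to a panel of yeast strains with defined genetic alterations in DNA damage repair or cell cycle control. Compounds are applied, and growth inhibition is measured against vehicle-treated cultures.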
# [16] = at 5.0 µM (retest, dose inferred, filed as 0.5)
# [17] = at 50.0 µM (retest, dose inferred, filed as 5.0)
compound,measurement,setting,value
O=C1c2ccccc2-c2ccc(NC(=O)C3CCCCC3C(=O)O)cc21 (stereo unspecified),growth inhibition,[1]; at 33.0 µM,1%
same,growth inhibition,[1]; at 100.0 µM,77% (active)
same,growth inhibition,[2]; at 1.2 µM,3%
same,growth inhibition,[2]; at 3.7 µM,7%
same,growth inhibition,[2]; at 11.0 µM,15%
same,growth inhibition,[2]; at 33.0 µM,41%
same,growth inhibition,[2]; at 100.0 µM,85% (active)
same,growth inhibition,[3]; [16],-7%
same,growth inhibition,[3]; [17],34%
same,growth inhibition,[3]; at 50.0 µM,41.2%
same,growth inhibition,[4]; at 1.2 µM,12%
same,growth inhibition,[4]; at 3.7 µM,2%
same,growth inhibition,[4]; at 11.0 µM,16%
same,growth inhibition,[4]; at 33.0 µM,31%
same,growth inhibition,[4]; at 100.0 µM,72% (active)
COc1ccc(/C(=N/O)c2ccccc2C2=Nc3ccccc3C(NCc3ccccc3)O2)cc1C (stereo unspecified),growth inhibition,[5]; at 1.2 µM,-1%
same,growth inhibition,[5]; at 3.7 µM,-2%
same,growth inhibition,[5]; at 11.0 µM,1%
same,growth inhibition,[5]; at 33.0 µM,17%
same,growth inhibition,[5]; at 100.0 µM,89% (active)
same,growth inhibition,[6]; at 1.2 µM,3%
same,growth inhibition,[6]; at 3.7 µM,1%
same,growth inhibition,[6]; at 11.0 µM,15%
same,growth inhibition,[6]; at 33.0 µM,49%
same,growth inhibition,[6]; at 100.0 µM,82% (active)
same,growth inhibition,[7]; at 1.2 µM,-2%
same,growth inhibition,[7]; at 3.7 µM,-3%
same,growth inhibition,[7]; at 11.0 µM,-1%
same,growth inhibition,[7]; at 33.0 µM,31%
same,growth inhibition,[7]; at 100.0 µM,97% (active)
same,growth inhibition,[8]; at 1.2 µM,1%
same,growth inhibition,[8]; at 3.7 µM,3%
same,growth inhibition,[8]; [16],2%
same,growth inhibition,[8]; at 11.0 µM,11%
same,growth inhibition,[8]; at 33.0 µM,59%
same,growth inhibition,[8]; [17],95% (active)
same,growth inhibition,[8]; at 50.0 µM,94.9% (active)
same,growth inhibition,[8]; at 100.0 µM,94% (active)
same,growth inhibition,[9]; at 1.2 µM,-2%
same,growth inhibition,[9]; at 3.7 µM,0%
same,growth inhibition,[9]; [16],-4%
same,growth inhibition,[9]; at 11.0 µM,1%
same,growth inhibition,[9]; at 33.0 µM,37%
same,growth inhibition,[9]; [17],62%
same,growth inhibition,[9]; at 50.0 µM,92.6% (active)
same,growth inhibition,[9]; at 100.0 µM,96% (active)
same,growth inhibition,[10]; at 1.2 µM,1%
same,growth inhibition,[10]; at 3.7 µM,2%
same,growth inhibition,[10]; at 11.0 µM,7%
same,growth inhibition,[10]; at 33.0 µM,21%
same,growth inhibition,[10]; at 100.0 µM,96% (active)
same,growth inhibition,[11]; [16],-3%
same,growth inhibition,[11]; [17],85% (active)
same,growth inhibition,[11]; at 50.0 µM,95.8% (active)
same,growth inhibition,[12]; at 1.2 µM,-2%
same,growth inhibition,[12]; at 3.7 µM,2%
same,growth inhibition,[12]; at 11.0 µM,1%
same,growth inhibition,[12]; at 33.0 µM,4%
same,growth inhibition,[12]; at 100.0 µM,94% (active)
same,growth inhibition,[13]; [16],31%
same,growth inhibition,[13]; [17],51%
same,growth inhibition,[13]; at 50.0 µM,83% (active)
same,growth inhibition,[14]; at 1.2 µM,-1%
same,growth inhibition,[14]; at 3.7 µM,2%
same,growth inhibition,[14]; [16],15%
same,growth inhibition,[14]; at 11.0 µM,4%
same,growth inhibition,[14]; at 33.0 µM,48%
same,growth inhibition,[14]; [17],93% (active)
same,growth inhibition,[14]; at 50.0 µM,94.8% (active)
same,growth inhibition,[14]; at 100.0 µM,95% (active)
same,growth inhibition,[15]; at 1.2 µM,-1%
same,growth inhibition,[15]; at 3.7 µM,-3%
same,growth inhibition,[15]; at 11.0 µM,0%
same,growth inhibition,[15]; at 33.0 µM,14%
same,growth inhibition,[15]; at 100.0 µM,96% (active)
same,growth inhibition,[1]; at 1.2 µM,-6%
same,growth inhibition,[1]; at 3.7 µM,-2%
same,growth inhibition,[1]; at 11.0 µM,0%
same,growth inhibition,[1]; at 33.0 µM,14%
same,growth inhibition,[1]; at 100.0 µM,96% (active)
same,growth inhibition,[3]; [16],2%
same,growth inhibition,[3]; [17],93% (active)
same,growth inhibition,[3]; at 50.0 µM,94.2% (active)
same,growth inhibition,[4]; at 1.2 µM,0%
same,growth inhibition,[4]; at 3.7 µM,0%
same,growth inhibition,[4]; at 11.0 µM,11%
same,growth inhibition,[4]; at 33.0 µM,67%
same,growth inhibition,[4]; at 100.0 µM,94% (active)
Cc1ccc(C(C)C)c(C(=C2C=CC(=[N+](C)C)C=C2)c2c(C(C)C)ccc(C)c2O)c1O,growth inhibition,[5]; at 1.2 µM,1%
same,growth inhibition,[5]; at 3.7 µM,-2%
same,growth inhibition,[5]; at 11.0 µM,98% (active)
same,growth inhibition,[5]; at 33.0 µM,95% (active)
same,growth inhibition,[5]; at 100.0 µM,86% (active)
same,growth inhibition,[6]; at 1.2 µM,-1%
same,growth inhibition,[6]; at 3.7 µM,1%
same,growth inhibition,[6]; at 11.0 µM,-1%
same,growth inhibition,[6]; at 33.0 µM,-3%
same,growth inhibition,[6]; at 100.0 µM,-8%
same,growth inhibition,[7]; at 1.2 µM,-2%
same,growth inhibition,[7]; at 3.7 µM,0%
same,growth inhibition,[7]; at 11.0 µM,98% (active)
same,growth inhibition,[7]; at 33.0 µM,94% (active)
same,growth inhibition,[7]; at 100.0 µM,85% (active)
same,growth inhibition,[8]; at 1.2 µM,4%
same,growth inhibition,[8]; at 3.7 µM,16%
same,growth inhibition,[8]; [16],84% (active)
same,growth inhibition,[8]; at 11.0 µM,97% (active)
same,growth inhibition,[8]; at 33.0 µM,93% (active)
same,growth inhibition,[8]; [17],93% (active)
same,growth inhibition,[8]; at 50.0 µM,96.7% (active)
same,growth inhibition,[8]; at 100.0 µM,81% (active)
same,growth inhibition,[9]; at 1.2 µM,-1%
same,growth inhibition,[9]; at 3.7 µM,16%
same,growth inhibition,[9]; [16],53%
same,growth inhibition,[9]; at 11.0 µM,98% (active)
same,growth inhibition,[9]; at 33.0 µM,96% (active)
same,growth inhibition,[9]; [17],96% (active)
same,growth inhibition,[9]; at 50.0 µM,97.5% (active)
same,growth inhibition,[9]; at 100.0 µM,88% (active)
same,growth inhibition,[10]; at 1.2 µM,1%
same,growth inhibition,[10]; at 3.7 µM,19%
same,growth inhibition,[10]; at 11.0 µM,98% (active)
same,growth inhibition,[10]; at 33.0 µM,94% (active)
same,growth inhibition,[10]; at 100.0 µM,85% (active)
same,growth inhibition,[11]; [16],66%
same,growth inhibition,[11]; [17],96% (active)
same,growth inhibition,[11]; at 50.0 µM,97.3% (active)
same,growth inhibition,[13]; [16],51%
same,growth inhibition,[13]; [17],94% (active)
same,growth inhibition,[13]; at 50.0 µM,95.2% (active)
same,growth inhibition,[14]; at 1.2 µM,3%
same,growth inhibition,[14]; at 3.7 µM,8%
same,growth inhibition,[14]; [16],35%
same,growth inhibition,[14]; at 11.0 µM,97% (active)
same,growth inhibition,[14]; at 33.0 µM,93% (active)
same,growth inhibition,[14]; [17],97% (active)
same,growth inhibition,[14]; at 50.0 µM,95.3% (active)
same,growth inhibition,[14]; at 100.0 µM,81% (active)
same,growth inhibition,[15]; at 1.2 µM,1%
same,growth inhibition,[15]; at 3.7 µM,-1%
same,growth inhibition,[15]; at 11.0 µM,97% (active)
same,growth inhibition,[15]; at 33.0 µM,94% (active)
same,growth inhibition,[15]; at 100.0 µM,83% (active)
same,growth inhibition,[2]; at 1.2 µM,0%
same,growth inhibition,[2]; at 3.7 µM,14%
same,growth inhibition,[2]; at 11.0 µM,97% (active)
same,growth inhibition,[2]; at 33.0 µM,94% (active)
same,growth inhibition,[2]; at 100.0 µM,82% (active)
same,growth inhibition,[3]; [16],63%
same,growth inhibition,[3]; [17],94% (active)
same,growth inhibition,[3]; at 50.0 µM,96.9% (active)
same,growth inhibition,[4]; at 1.2 µM,-2%
same,growth inhibition,[4]; at 3.7 µM,25%
same,growth inhibition,[4]; at 11.0 µM,98% (active)
same,growth inhibition,[4]; at 33.0 µM,95% (active)
same,growth inhibition,[4]; at 100.0 µM,80% (active)
